Test results reported in the supplement of paper PMC6555819.

Experiments:
Test in all cases: PBM binding z-score (relative to random genomic background probes); higher = stronger binding; sequences stand for … in GC…GCGATTGACAGCGTAGAATGAAGG
[1] = system: FXR:RXRa (NR concentration 270 nM, RXRa partner concentration 90 nM)
Procedure, shortened: (§1)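 Custom Agilent 4×180K protein-binding microarrays carried double-stranded probes, each with a 34-nt variable region. These regions held direct-repeat seeds, single-nucleotide variants, half-site ablations and random human genomic background sequences. Ligand-free nuclear receptor dimers were incubated on the arrays for 1 h, antibodies against each partner (one per run) detected binding, and scanned fluorescence was regression-normalized. Binding z-scores take the random background probes as reference.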

[2] = system: LXRa:RXRa (NR concentration 270 nM, RXRa partner concentration 90 nM)
Procedure, shortened: as §1

[3] = system: LXRa homodimer (NR concentration 270 nM)
Procedure, shortened: as §1

[4] = system: LXRb:RXRa (NR concentration 270 nM, RXRa partner concentration 90 nM)
Procedure, shortened: as §1

[5] = system: LXRb homodimer (NR concentration 270 nM)
Procedure, shortened: as §1

[6] = system: PPARa:RXRa (NR concentration 270 nM, RXRa partner concentration 90 nM)
Procedure, shortened: as §1

[7] = system: PPARg:RXRa (NR concentration 180 nM, RXRa partner concentration 90 nM)
Procedure, shortened: as §1

[8] = system: PPARg:RXRa 270nM:90nM, anti-RXR (NR concentration 270 nM, RXRa partner concentration 90 nM)
Procedure, shortened: as §1

[9] = system: PPARg:RXRa 30nM:10nM, anti-RXR (NR concentration 30 nM, RXRa partner concentration 10 nM)
Procedure, shortened: as §1

[10] = system: PPARg:RXRa 90nM:30nM, anti-RXR (NR concentration 90 nM, RXRa partner concentration 30 nM)
Procedure, shortened: as §1

[11] = system: PPARg:RXRa DBDmut IVT, anti-RXR (DBD mutation: RXRa K156A/R161A, NR concentration 270 nM, RXRa partner concentration 90 nM)
Procedure, shortened: as §1

[12] = system: PPARg:RXRa IVT, anti-PPARg (NR concentration 270 nM, RXRa partner concentration 90 nM)
Procedure, shortened: as §1

[13] = system: PPARg DBDmut:RXRa IVT, anti-PPARg (DBD mutation: PPARg1 K132A/R137A, NR concentration 270 nM, RXRa partner concentration 90 nM)
Procedure, shortened: as §1

[14] = system: PPARg DBDmut IVT, anti-PPARg (DBD mutation: PPARg1 K132A/R137A, NR concentration 270 nM)
Procedure, shortened: as §1

[15] = system: PPARg homodimer (NR concentration 180 nM)
Procedure, shortened: as §1

[16] = system: PXR:RXRa (NR concentration 270 nM, RXRa partner concentration 90 nM)
Procedure, shortened: as §1

[17] = system: PXR homodimer (NR concentration 270 nM)
Procedure, shortened: as §1

[18] = system: RARa:RXR (NR concentration 270 nM, RXRa partner concentration 90 nM)
Procedure, shortened: as §1

[19] = system: RARa homodimer (NR concentration 270 nM)
Procedure, shortened: as §1

[20] = system: RARb:RXRa (NR concentration 270 nM, RXRa partner concentration 90 nM)
Procedure, shortened: as §1

Row | Sequence | PBM binding z-score [1] | PBM binding z-score [2] | PBM binding z-score [3] | PBM binding z-score [4] | PBM binding z-score [5] | PBM binding z-score [6] | PBM binding z-score [7] | PBM binding z-score [8] | PBM binding z-score [9] | PBM binding z-score [10] | PBM binding z-score [11] | PBM binding z-score [12] | PBM binding z-score [13] | PBM binding z-score [14] | PBM binding z-score [15] | PBM binding z-score [16] | PBM binding z-score [17] | PBM binding z-score [18] | PBM binding z-score [19] | PBM binding z-score [20]
1 | ATCTCTAGGTAACGAGTTCAGTGAAAGAGAGGAC | 0.481 | 0.764 | 0.708 | 0.738 | 0.449 | 2.04 | 1.69 | 1.73 | 0.509 | 1.26 | 4.09 | 3.44 | 0.909 | 0.668 | 0.806 | 2.31 | 2.89 | 0.857 | 0.668 | 1.35
2 | ATTTCTAGGTAAAGTTCAGTGAAAGATCGATAGA | 1.69 | 2.17 | 1.41 | 1.4 | 1.27 | 2.82 | 3.19 | 4.21 | 2.41 | 4.03 | 4.75 | 4.3 | 2.07 | 2.14 | 2.58 | 2.41 | 2.25 | 1.36 | 2.45 | 2.95
3 | CCTAGTTGGTCAAGAGGTCACACACCGGATATGA | 5.19 | 5.02 | 3.61 | 4.58 | 0.768 | 5.71 | 5.69 | 5.36 | 3.16 | 4.81 | 2.07 | 4.43 | 0.763 | 0.00136 | 3.36 | 4.96 | 1.63 | 5.63 | 1.6 | 4.83
4 | CCTATTAGTTGACCATAGGGGCAACCGAAGCTCG | 0.589 | 0.362 | 0.304 | 0.153 | 0.195 | 0.245 | 0.395 | 0.309 | -0.142 | 0.113 | 0.502 | 0.611 | 0.353 | -0.128 | 1.32 | 0.256 | 0.563 | 0.446 | 1.9 | 0.983
5 | GCTTGTAGATTAAGGTTAAGAAAGACTAAGCTAA | 0.292 | 0.89 | -0.399 | 0.611 | -0.832 | 1.32 | 0.216 | 0.627 | -0.258 | 0.49 | -0.0536 | 0.119 | 0.205 | -0.0743 | 0.0936 | 0.375 | -0.332 | 1.01 | 0.194 | 0.875
6 | TCTTGTAGATCAAAGGTAAAGAAAGCCGAAGCCT | 0.667 | 0.672 | -0.3 | 0.446 | -0.436 | 3.14 | 5.41 | 6.12 | 6.21 | 6.93 | 2.51 | 2.4 | 0.0443 | -0.451 | 0.519 | 0.378 | 0.111 | 0.715 | -0.116 | 0.397
7 | TCTTGTAGATCAACAGGAGGTTCAGAAAGATCGA | 0.027 | -0.0973 | -0.476 | -0.000896 | -0.414 | 0.453 | -0.062 | 1.25 | 2.65 | 2.18 | 1.5 | 0.779 | 0.136 | 0.251 | -0.725 | 0.256 | -0.264 | 0.00715 | -0.572 | 0.0281
